Source: PubChem BioAssay (NCATS)
Inconclusive results are not listed. A number with no mark means an inactive call. The call rests on the fitted dose curve; in most records, active means well fitted inhibition curve with a large enough effect; inconclusive means small, poorly fitted or top-dose-only effect; inactive means flat fitted curve, though single readings scatter.

assay: Drug repurposing screens with cells derived from glioblastoma tumor samples (AID 1345199); details: GBM patient neurospheres viability, ATP luminescence, 48 h; at 91.6 µM (top of the series); tumour line A; further: nearly all actives have a fitted effect of over 40% in size
Procedure, shortened: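 Four patient lines of CD133+ GBM neurospheres were screened at several concentrations; hits were retested in those lines plus three slower-growing GBM lines, using 48-hour treatment and ATP-based viability.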
On the % scale 0 is the no-effect control and ±100 the full control effect.

First: O=C(Oc1ccccc1)c1cccc(C(=O)Oc2ccccc2)c1
Second: Brc1ccccc1-c1ccccc1
The activity, negative = cell killing of the first is higher: -20.2% for the first, -21.1% for the second.

Going from `c1ccc2occc2c1` to `CN1C(=O)c2ccccc2C1=O`, the activity, negative = cell killing rises from -19.3% to -18.9%.

Work on `C1=CC2C3C=CC(C3)C2C1` (configuration not stated) yielded an activity, negative = cell killing of -19.8%.

same assay, conditions: GBM patient neurospheres viability, ATP luminescence, 48 h; at 91.6 µM (top of the series); tumour line B

First: CC(C)C(C)(C)C(C)(C)C(C)(C)S
Second: CN1C(=O)c2ccccc2C1=O
The activity, negative = cell killing of the first is higher: -9.39% for the first, -9.87% for the second.

Going from `O=C(Oc1ccccc1)c1cccc(C(=O)Oc2ccccc2)c1` to `Brc1ccccc1-c1ccccc1`, the activity, negative = cell killing rises from -23.3% to -9.1%.

Compared with `c1ccc2occc2c1`, `C1=CC2C3C=CC(C3)C2C1` (configuration not stated) is lower in activity, negative = cell killing: -4.88% for the first, -14.6% for the second.

same assay, conditions: GBM patient neurospheres viability, ATP luminescence, 48 h; at 91.6 µM (top of the series); tumour line D

First: CC(C)C(C)(C)C(C)(C)C(C)(C)S
Second: CN1C(=O)c2ccccc2C1=O
The activity, negative = cell killing of the first is higher: -2.43% for the first, -20.8% for the second.

First: O=C(Oc1ccccc1)c1cccc(C(=O)Oc2ccccc2)c1
Second: Brc1ccccc1-c1ccccc1
The activity, negative = cell killing of the first is higher: -9.21% for the first, -21.1% for the second.

First: c1ccc2occc2c1
Second: C1=CC2C3C=CC(C3)C2C1 (configuration not stated)
The activity, negative = cell killing of the first is higher: -16% for the first, -19.1% for the second.
